Inconclusive results are not listed. The source made the active and inactive calls. Unless noted, the call rests on the fitted dose curve.

The target of test [1] is Bile acid receptor (Homo sapiens) (UniProt Q96RI1). Kind of test: qHTS assay for small molecule antagonists of farnesoid X receptor signaling (AID 588526). Further: on the % scale 0 is the no-effect control and ±100 the full control effect. A digest of the protocol:
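Antagonist mode: titrated compounds tested against chenodeoxycholic acid stimulation (normalized to 50 uM CDCA and DMSO) in GeneBLAzer HEK293T cells for 16 h. Beta-lactamase read by CCF4 fluorescence; IC50 from Hill fits.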
In general terms: In qHTS, concentration-response curves come from the screen itself.

In test [2] the target is Glucocorticoid receptor (Homo sapiens) (UniProt P04150). Kind of test: qHTS assay for small molecule agonists of glucocorticoid receptor signaling (AID 588532; active means well fitted curve in the direction sought with a large enough effect in the signal ratio, with a control signal flat; the % refers to the signal ratio;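 further: 100% = dexamethasone at 0.1 µM and 0% = DMSO only wells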). Particulars: HeLa MMTV-bla, beta-lactamase ratio, agonist, 18 h; stronger effect = higher value; percent of dexamethasone control, DMSO zero. Put shortly:
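HeLa GRE-bla reporter cells; 18 h compound exposure at 37 C; 2 h CCF4 loading at room temperature; fluorescence at 460 and 530 nm; EC50 by Hill equation.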

Test [3] shares this target. Kind of test: qHTS assay for small molecule antagonists of glucocorticoid receptor signaling (AID 588533; active means well fitted inhibition curve with a large enough effect in the signal ratio, with a control signal flat, not every such curve was filed as active; the % refers to the signal ratio; further: on the % scale 0 is the no-effect control and ±100 the full control effect). A digest of the protocol:
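Antagonist-mode qHTS: compound titrations added to GRE-bla HeLa cells, then dexamethasone 2 nM final; 18 h, 37 C. CCF4 FRET fluorescence normalized to dexamethasone and DMSO; IC50 from Hill fit.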

Test [4] can be described thus: qHTS assay for small molecule antagonists of peroxisome proliferator-activated receptor delta signaling (AID 588535; active means well fitted inhibition curve with a large enough effect in the signal ratio, with a control signal flat, not every such curve was filed as active; the % refers to the signal ratio;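 on max response: cells co-treated with a PPAR-delta agonist as stimulator during compound exposure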). The conditions noted are these: HEK293T PPARd-UAS-bla, beta-lactamase FRET ratio, 18 h; 460 nm channel. A digest of the protocol:
(§1)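 Cells were seeded at 4000 per well in assay medium containing 2% charcoal/dextran FBS and held 5 hrs at 37 C. Compounds were then added for 18 hrs. CCF4 substrate was applied for 2 hrs at room temperature before fluorescence reading.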

The target of test [5] is Peroxisome proliferator-activated receptor delta (Homo sapiens) (UniProt Q03181). Described as above. Put shortly:
as §1

The target of test [6] is Peroxisome proliferator-activated receptor gamma (Homo sapiens) (UniProt P37231). Kind of test: qHTS assay for small molecule agonists of peroxisome proliferator-activated receptor gamma signaling (AID 588536; active means well fitted curve in the direction sought with a large enough effect in the signal ratio, with a control signal flat, not every such curve was filed as active; the % refers to the signal ratio;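 further: 0% = DMSO basal wells and 100% = rosiglitazone at 2 µM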). Put shortly:
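Test agents, titrated, stimulated HEK293 UAS-bla cells overnight (16 h, 37 C). Substrate CCF4 was then added for two hours at room temperature before fluorescence reading.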

The target is the same in test [7]. Kind of test: qHTS assay for small molecule antagonists of peroxisome proliferator-activated receptor gamma signaling (AID 588537; active means well fitted inhibition curve with a large enough effect in the signal ratio, with a control signal flat, not every such curve was filed as active; the % refers to the signal ratio;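 further: reporter cells co-stimulated with 50 nM rosiglitazone agonist during compound treatment; % of control where 0% means no effect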). A digest of the protocol: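 Step one: plate 3000 HEK293 UAS-bla cells per well in medium with 1% stripped serum and hold 6-6.5 h at 37 C. Step two: add compound and 50 nM agonist for 16 h. Step three: CCF4 loading, fluorescence read.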

Test [8] has as its target Vitamin D3 receptor (Homo sapiens) (UniProt P11473). Kind of test: qHTS assay for small molecule antagonists of vitamin D receptor signaling (AID 588541).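 Further: receptor activated by calcitriol during compound treatment; series mostly up to about 77 µM; on the % scale 0 is the no-effect control and ±100 the full control effect.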 A digest of the protocol:
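VDR-UAS-bla HEK293T cells in 2% charcoal-stripped FBS were stimulated with 1-alpha,25-dihydroxyvitamin D3 (3 nM final) plus compound for 16 h at 37 C. The beta-lactamase CCF4 readout was normalized to 50 nM agonist and DMSO, and Hill fits gave IC50.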

Test [9] shares this target. Kind of test: qHTS assay for small molecule agonists of vitamin D receptor signaling (AID 588543).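 Further: 0% = DMSO basal and 100% = reference agonist control.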 A digest of the protocol:
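GeneBLAzer VDR-UAS-bla HEK293T cells in 2% charcoal-stripped FBS medium were dosed with compound titrations for 16 h at 37 °C; CCF4 β-lactamase readout (405 nm ex, 460/530 nm em). EC50 and efficacy from Hill fits, normalized to 50 nM calcitriol (100%) and DMSO (0%).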

Test [10] can be described thus: qHTS assay for small molecule agonists of retinoid X receptor alpha signaling (AID 588544).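 On activation: 0% = DMSO basal wells and 100% = reference agonist.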 The conditions noted are these: HEK293T RXRa-UAS-bla, beta-lactamase reporter, 18 h; 530 nm emission.
Test [11] deals with Retinoic acid receptor RXR-alpha (Homo sapiens) (UniProt P19793). Described as above.
Retinoic acid receptor RXR-alpha (Homo sapiens), sequence (P19793 whole entry, looked up): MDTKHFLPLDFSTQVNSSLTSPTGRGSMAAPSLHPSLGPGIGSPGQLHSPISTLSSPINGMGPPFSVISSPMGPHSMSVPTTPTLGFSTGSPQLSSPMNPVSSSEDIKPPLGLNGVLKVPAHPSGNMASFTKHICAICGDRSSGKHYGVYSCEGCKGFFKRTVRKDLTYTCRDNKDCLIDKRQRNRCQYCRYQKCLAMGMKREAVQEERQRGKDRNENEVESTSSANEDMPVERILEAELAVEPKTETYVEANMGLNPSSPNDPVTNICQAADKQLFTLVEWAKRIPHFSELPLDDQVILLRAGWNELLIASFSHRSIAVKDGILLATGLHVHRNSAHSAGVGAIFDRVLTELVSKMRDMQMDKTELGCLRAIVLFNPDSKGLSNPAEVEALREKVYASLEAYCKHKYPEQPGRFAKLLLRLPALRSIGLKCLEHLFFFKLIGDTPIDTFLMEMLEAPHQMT
In test [12] the target is Thyroid hormone receptor beta (Homo sapiens) (UniProt P10828). Kind of test: qHTS assay for small molecule agonists of thyroid hormone receptor beta signaling (AID 588545). A digest of the protocol: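 In this cell-based screen, titrated compounds act on HEK 293 cells held in medium with 2% charcoal/dextran FBS, NEAA and pyruvate for 18 hrs at 37 C. Responses are expressed relative to T3 (10 nM) as 100% and basal DMSO as 0%.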
Thyroid hormone receptor beta (Homo sapiens), sequence (P10828 whole entry, looked up): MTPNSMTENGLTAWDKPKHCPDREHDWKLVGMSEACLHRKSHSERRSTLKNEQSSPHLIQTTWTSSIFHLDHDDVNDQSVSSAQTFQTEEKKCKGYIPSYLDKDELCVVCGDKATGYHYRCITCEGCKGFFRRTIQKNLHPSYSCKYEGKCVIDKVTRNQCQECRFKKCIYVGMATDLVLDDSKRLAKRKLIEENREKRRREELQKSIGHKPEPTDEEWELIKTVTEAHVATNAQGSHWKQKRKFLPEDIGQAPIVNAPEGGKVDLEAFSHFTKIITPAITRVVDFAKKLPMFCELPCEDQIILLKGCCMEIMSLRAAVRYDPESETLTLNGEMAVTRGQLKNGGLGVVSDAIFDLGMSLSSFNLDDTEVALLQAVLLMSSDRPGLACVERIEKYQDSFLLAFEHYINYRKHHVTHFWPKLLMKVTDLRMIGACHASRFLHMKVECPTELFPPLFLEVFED

Test [13] in a line: qHTS assay for small molecule antagonists of retinoid X receptor alpha signaling (AID 588546; active means well fitted inhibition curve with a large enough effect in the signal ratio, with a control signal flat, not every such curve was filed as active; the % refers to the signal ratio;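 further: cells stimulated with 9-cis-retinoic acid as agonist; on the % scale 0 is the no-effect control and ±100 the full control effect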). The conditions noted are these: HEK293T RXRa-UAS-bla, beta-lactamase ratio, antagonist mode; measured here: W530 green channel, cytotoxicity proxy. Put shortly:
(§2)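 Beta-lactamase reporter inhibition, read as CCF4 fluorescence ratio (ex 405, em 460/530 nm) after 2 h at RT. HEK293T UAS-bla cells, 2500/well, were stimulated with 9-cis-RA at 500 or 100 nM final alongside test compound for 18 h at 37 C.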

Test [14] deals with Retinoic acid receptor RXR-alpha (Homo sapiens) (UniProt P19793). Described as above. The conditions noted are these: HEK293T RXRa-UAS-bla, beta-lactamase ratio, antagonist mode. Put shortly:
as §2

In test [15] the target is Thyroid hormone receptor beta (Homo sapiens) (UniProt P10828). Kind of test: qHTS assay for small molecule antagonists of thyroid hormone receptor beta signaling (AID 588547; active means well fitted inhibition curve with a large enough effect in the signal ratio, with a control signal flat, not every such curve was filed as active; the % refers to the signal ratio). Particulars: TR-UAS-bla HEK293, beta-lactamase ratio, antagonist mode, 18 h. A digest of the protocol: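 TR-UAS-bla GripTite HEK293 cells in 2% charcoal/dextran FBS medium; compounds 0.59 nM to 92 uM with T3 at 0.4nM final, 18 h at 37 C. Beta-lactamase read by CCF4 fluorescence (460/530 nm); Hill fits gave IC50 and efficacy.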

Test [16] deals with Voltage-gated inwardly rectifying potassium channel KCNH2 (Homo sapiens) (UniProt Q12809). Kind of test: qHTS Assay for Small Molecule Inhibitors of the Human hERG Channel Activity (AID 588834; active means well fitted inhibition curve with a large enough effect;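 further: top concentration of the series differs between compounds; on the % scale 0 is the no-effect control and ±100 the full control effect; lower thallium flux fluorescence means stronger hERG block; nearly all actives have a fitted effect of over 50% in size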). A digest of the protocol: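 U2OS cells transduced with hERG via BacMam (MOI ~100), plated 2000/well, loaded with FluxOR thallium dye, compound ~10 min, then stimulation buffer; fluorescence decrease read kinetically; AC50 from Hill fits.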
Voltage-gated inwardly rectifying potassium channel KCNH2 (Homo sapiens), sequence (Q12809 whole entry, looked up): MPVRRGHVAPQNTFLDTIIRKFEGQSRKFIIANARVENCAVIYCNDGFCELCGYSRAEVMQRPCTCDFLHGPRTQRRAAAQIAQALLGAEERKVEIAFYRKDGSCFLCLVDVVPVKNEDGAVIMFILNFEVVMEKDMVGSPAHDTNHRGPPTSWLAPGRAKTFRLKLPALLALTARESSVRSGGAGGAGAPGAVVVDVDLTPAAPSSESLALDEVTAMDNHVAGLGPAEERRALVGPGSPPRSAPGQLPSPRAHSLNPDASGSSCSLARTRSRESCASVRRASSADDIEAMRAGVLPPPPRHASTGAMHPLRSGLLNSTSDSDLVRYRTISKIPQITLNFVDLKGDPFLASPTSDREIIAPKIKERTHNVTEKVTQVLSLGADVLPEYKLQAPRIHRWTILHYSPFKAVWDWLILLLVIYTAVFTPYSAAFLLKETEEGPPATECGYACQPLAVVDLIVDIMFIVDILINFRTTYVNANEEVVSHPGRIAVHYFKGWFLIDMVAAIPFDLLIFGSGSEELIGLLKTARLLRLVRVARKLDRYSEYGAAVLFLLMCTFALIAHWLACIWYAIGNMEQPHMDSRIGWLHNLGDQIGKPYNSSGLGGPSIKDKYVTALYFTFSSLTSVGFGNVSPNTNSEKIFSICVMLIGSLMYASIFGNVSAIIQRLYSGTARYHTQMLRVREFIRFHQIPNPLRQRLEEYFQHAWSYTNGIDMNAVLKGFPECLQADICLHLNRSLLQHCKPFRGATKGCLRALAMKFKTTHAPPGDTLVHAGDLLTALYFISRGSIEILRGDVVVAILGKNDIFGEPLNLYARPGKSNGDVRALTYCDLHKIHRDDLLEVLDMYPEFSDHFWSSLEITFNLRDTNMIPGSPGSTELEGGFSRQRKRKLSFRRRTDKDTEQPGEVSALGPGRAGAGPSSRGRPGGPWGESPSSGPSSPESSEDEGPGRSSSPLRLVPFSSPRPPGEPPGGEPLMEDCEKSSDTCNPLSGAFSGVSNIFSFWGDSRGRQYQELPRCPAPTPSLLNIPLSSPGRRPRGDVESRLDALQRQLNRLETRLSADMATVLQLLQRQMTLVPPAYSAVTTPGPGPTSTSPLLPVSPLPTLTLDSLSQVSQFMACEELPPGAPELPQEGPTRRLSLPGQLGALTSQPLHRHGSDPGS

Test [17] can be described thus: qHTS assay for small molecule agonists of the antioxidant response element (ARE) signaling pathway (AID 651741; active means well fitted activation curve with a large enough effect in the signal ratio; the % refers to the signal ratio; further: % of control where 0% means no effect). Put shortly:
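HepG2 ARE-bla cells plated at 2,000 cells/well and incubated 5 h at 37 C/5% CO2 received 23 nL compound in DMSO. After 16 h at 37 C, LiveBLAzer B/G FRET substrate was applied for 2 h at room temperature and fluorescence read.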

The nature of test [18]: qHTS assay for small molecule activators of the p53 signaling pathway (AID 651743; active means well fitted activation curve with a large enough effect in the signal ratio, not every such curve was filed as active; the % refers to the signal ratio; further: series mostly up to about 92 µM; % of control where 0% means no effect). Particulars: HCT-116 p53RE-bla, beta-lactamase FRET ratio, 16 h; stronger effect = higher value. Put shortly:
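HCT-116 p53RE-bla, 4,000 cells/well; 5 h settle; cpd/DMSO 16 h, 37 C; LiveBLAzer B/G 2 h RT; fluorescence intensity.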

A short description of test [19]: qHTS assay for small molecule activators of the nuclear factor-kappa B (NF-kB) signaling pathway (AID 651749; active means well fitted activation curve with a large enough effect in the signal ratio; the % refers to the signal ratio; further: series mostly up to about 77 µM; % of control where 0% means no effect). The conditions noted are these: NF-kB-bla ME-180 cells, beta-lactamase FRET ratio, 16 h; stronger effect = higher value. A digest of the protocol: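 Incubation lasted 16 hr at 37C in 5% CO2 after 23 nL compound addition to ME-180 NF-kB-bla cells. Activation appears as beta-lactamase-mediated FRET loss.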

Test [20] concerns the target Androgen receptor (Homo sapiens) (UniProt P10275). Kind of test: qHTS assay for small molecule antagonists of androgen receptor signaling (AID 588516; active means well fitted curve in the direction sought with a large enough effect in the signal ratio, with a control signal flat, not every such curve was filed as active; the % refers to the signal ratio; further: on the % scale 0 is the no-effect control and ±100 the full control effect). A digest of the protocol:
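AR-UAS-bla-GripTite HEK 293 cells (2000/well, 5 h at 37 C) received compound titrations, then R1881 at 10 nM final; after 16 h at 37 C, CCF4 dye 2 h RT, beta-lactamase fluorescence read; IC50 from Hill fits.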

Peroxisome proliferator-activated receptor delta (Homo sapiens), sequence (Q03181 whole entry, looked up): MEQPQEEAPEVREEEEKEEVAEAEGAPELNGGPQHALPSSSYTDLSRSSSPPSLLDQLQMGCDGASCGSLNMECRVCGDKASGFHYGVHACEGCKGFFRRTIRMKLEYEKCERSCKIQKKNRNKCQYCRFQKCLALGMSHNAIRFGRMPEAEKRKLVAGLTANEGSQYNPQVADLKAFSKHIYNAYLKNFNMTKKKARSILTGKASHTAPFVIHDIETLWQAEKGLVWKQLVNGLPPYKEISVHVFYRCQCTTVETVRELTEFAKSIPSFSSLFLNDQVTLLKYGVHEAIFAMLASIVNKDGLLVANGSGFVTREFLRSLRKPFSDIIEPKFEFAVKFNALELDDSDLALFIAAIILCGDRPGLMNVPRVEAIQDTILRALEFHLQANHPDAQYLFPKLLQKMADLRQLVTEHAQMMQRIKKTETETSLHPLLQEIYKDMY
Bile acid receptor (Homo sapiens), sequence (Q96RI1 whole entry, looked up): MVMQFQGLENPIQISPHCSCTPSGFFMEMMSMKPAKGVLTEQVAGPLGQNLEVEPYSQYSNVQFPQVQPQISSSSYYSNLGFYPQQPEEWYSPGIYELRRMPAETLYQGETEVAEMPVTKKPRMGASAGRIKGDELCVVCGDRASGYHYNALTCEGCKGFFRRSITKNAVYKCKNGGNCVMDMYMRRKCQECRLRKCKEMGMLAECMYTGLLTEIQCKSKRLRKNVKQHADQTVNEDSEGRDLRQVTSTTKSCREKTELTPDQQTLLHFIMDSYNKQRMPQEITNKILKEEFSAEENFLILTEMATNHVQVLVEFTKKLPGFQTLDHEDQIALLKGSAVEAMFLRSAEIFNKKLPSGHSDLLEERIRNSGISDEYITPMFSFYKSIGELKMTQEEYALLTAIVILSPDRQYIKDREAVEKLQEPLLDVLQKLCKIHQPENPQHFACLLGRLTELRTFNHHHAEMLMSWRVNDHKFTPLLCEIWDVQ
Glucocorticoid receptor (Homo sapiens), sequence (P04150 whole entry, looked up): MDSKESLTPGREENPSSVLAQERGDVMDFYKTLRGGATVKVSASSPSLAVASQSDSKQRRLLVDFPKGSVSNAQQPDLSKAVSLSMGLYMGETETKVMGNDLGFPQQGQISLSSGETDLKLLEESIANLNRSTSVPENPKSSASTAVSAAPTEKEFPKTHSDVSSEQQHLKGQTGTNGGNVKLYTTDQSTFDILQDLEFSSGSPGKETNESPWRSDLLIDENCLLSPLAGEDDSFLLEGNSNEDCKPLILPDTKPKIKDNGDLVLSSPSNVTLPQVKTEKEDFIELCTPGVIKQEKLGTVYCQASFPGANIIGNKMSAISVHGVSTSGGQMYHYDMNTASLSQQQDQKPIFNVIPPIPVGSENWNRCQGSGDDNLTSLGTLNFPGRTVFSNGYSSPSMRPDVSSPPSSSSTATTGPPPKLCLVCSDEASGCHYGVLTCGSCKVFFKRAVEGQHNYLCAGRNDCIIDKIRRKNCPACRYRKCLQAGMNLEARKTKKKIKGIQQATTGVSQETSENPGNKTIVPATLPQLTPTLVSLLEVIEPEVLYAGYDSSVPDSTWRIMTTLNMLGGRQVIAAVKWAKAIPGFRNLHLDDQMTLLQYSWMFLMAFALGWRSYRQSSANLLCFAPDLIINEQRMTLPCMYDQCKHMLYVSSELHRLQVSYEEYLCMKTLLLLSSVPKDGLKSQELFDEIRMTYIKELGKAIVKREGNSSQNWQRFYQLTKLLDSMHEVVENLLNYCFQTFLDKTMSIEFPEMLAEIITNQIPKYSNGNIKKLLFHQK
Peroxisome proliferator-activated receptor gamma (Homo sapiens), sequence (P37231 whole entry, looked up): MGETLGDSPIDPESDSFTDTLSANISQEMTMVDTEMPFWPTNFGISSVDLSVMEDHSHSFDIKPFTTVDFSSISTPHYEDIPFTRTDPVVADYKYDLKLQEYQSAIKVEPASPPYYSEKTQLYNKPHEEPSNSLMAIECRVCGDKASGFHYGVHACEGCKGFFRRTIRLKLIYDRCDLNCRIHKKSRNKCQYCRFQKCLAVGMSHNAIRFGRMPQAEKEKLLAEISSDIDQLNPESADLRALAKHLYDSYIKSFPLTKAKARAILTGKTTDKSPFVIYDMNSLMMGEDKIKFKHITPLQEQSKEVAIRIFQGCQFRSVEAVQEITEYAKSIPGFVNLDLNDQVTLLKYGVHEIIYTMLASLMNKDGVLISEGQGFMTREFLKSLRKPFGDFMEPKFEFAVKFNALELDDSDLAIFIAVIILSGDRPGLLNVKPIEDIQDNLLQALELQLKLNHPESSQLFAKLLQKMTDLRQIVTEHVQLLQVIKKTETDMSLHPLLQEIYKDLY
Vitamin D3 receptor (Homo sapiens), sequence (P11473 whole entry, looked up): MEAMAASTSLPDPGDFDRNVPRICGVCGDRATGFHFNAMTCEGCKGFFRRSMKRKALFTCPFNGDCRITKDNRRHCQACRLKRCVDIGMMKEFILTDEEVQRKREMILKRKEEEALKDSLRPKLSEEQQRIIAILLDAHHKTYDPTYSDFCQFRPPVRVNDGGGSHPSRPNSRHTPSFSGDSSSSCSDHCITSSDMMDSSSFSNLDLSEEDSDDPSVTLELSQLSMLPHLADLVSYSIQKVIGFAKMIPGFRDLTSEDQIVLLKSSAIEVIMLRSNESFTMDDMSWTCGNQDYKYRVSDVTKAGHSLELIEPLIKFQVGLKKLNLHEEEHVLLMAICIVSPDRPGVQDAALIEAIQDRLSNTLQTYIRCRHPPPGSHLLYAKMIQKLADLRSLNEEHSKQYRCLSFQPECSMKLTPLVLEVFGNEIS

In the case of `N#Cc1ccccc1`, the result in test [1], in test [3], in test [6], in test [7], in test [8] and in [9] was inactive. Further, the compound was called inactive in [11] and in test [12]. Moreover, the activation was 4.79% (inactive) in test [2], -1.56% (inactive) in test [18] and 0.786% (inactive) in test [19]. Besides, the max response was -16.3% in [4], -9.04% in test [10], 0.37% in test [13] and 1.5% (inactive) in [14]. Moreover, the Potency entry in [5], in [16] and in test [17] was “inactive” in each case. Moreover, the activity change % (negative = inhibition) in [15] was 1.08% (inactive).
`Cc1ccc(CO)cc1`: the compound was classed as inactive in [1], in test [3], in test [6], in [7], in test [8] and in test [9]. The compound was classed as inactive in [11] and in [12]. Besides, the activation was -5.3% (inactive) in [2], -4.79% (inactive) in test [18] and -1.4% (inactive) in test [19]. For the same compound, the max response was 17.6% in test [4], -4.09% in test [10], -4.56% in test [13] and 0.12% (inactive) in test [14]. Moreover, the Potency result in test [5] and in test [16] was “inactive” in each case. Besides, in test [15], the activity change % (negative = inhibition) is 14.7% (inactive).
Turning to `Cc1ccc(C)cc1`, the call in test [20], in test [1], in test [3], in test [8] and in test [11] was inactive. Besides, the activation in [2] was -0.888% (inactive); in test [18], -3.21% (inactive). Moreover, the max response was -6.55% in test [4], 4.64% in test [10], -6.14% in test [13] and 34.4% (inactive) in test [14]. Further, the Potency result in [5], in [16] and in test [17] was “inactive” each time. The activity change % (negative = inhibition) in test [15] was 2.43% (inactive).
Consider `C=C(C)C1CC=C(C)C(OC(C)=O)C1` (configuration not stated), for which the result in [1], in [3], in [6], in test [7], in test [8] and in [9] was inactive. For the same compound, the compound was classed as inactive in [11] and in test [12]. Moreover, the results for the activation in [2] and in test [18] were 3.07% (inactive) and 1.6% (inactive), respectively. Besides, the max response is 6.72% in test [4], -3.57% in [10], -6.8% in test [13] and 1.02% (inactive) in test [14]. In addition, the Potency result in [5] and in test [16] was “inactive” throughout.
Take `CNC(=O)N(c1ccccc1)c1ccccc1`: the compound was called inactive in test [20], in [6] and in test [11]. The max response is -17.1% in test [10], 12.2% in test [13] and -3.69% (inactive) in test [14]. In [15], the activity change % (negative = inhibition) is 10.1% (inactive). In [16], the Potency result was “inactive”. Moreover, the activation in test [18] was 0.514% (inactive); in test [19], 0.192% (inactive).
Consider `FB(F)F`, for which the result in test [1], in test [3], in [6], in test [7], in [8] and in test [9] was inactive. The call in [11] and in [12] was inactive. Also, the activation is 3.97% (inactive) in test [2] and 5.29% (inactive) in [19]. For the same compound, the max response in [4] was 9.97%; in test [10], -9.29%; in [13], 16.6%; in [14], -6.25% (inactive). Moreover, the Potency entry in test [5], in [16] and in [17] was “inactive” throughout. Besides, in [15], the activity change % (negative = inhibition) is 15.2% (inactive).
In the case of `Nc1cccc([N+](=O)[O-])c1`, the compound was called inactive in [20], in [1], in [3], in test [6], in test [7] and in test [11]. Further, the activation in test [2] was 0.474% (inactive); in test [18] it was -4.7% (inactive). The max response in test [10] is -3.08%; in test [13], -9.54%; in [14], 1.86% (inactive). In addition, the activity change % (negative = inhibition) in [15] is -4.44% (inactive). In test [16], the Potency result is “inactive”.
For `O=Cc1ccc(Cl)cc1`, the outcome in test [20], in test [6], in test [7], in test [8], in test [9] and in [11] was inactive. In addition, the result in [12] was inactive. Besides, the max response in [4] was 7.54%; in [10] it was -8%; in [13] it was -0.849%. Besides, the Potency entry in test [5] and in test [16] was “inactive” throughout. For the same compound, the activation in test [18] is -0.245% (inactive).
